In PubChem BioAssay (NCI):
This is part of a sample that, as a whole, favours compounds with a hit. Of some 79,000 tested, about 15% had one in any assay. Unmarked numbers belong to inactive results. Calls of active or inactive are those of the source. Rule as the data show it: active = growth inhibition above about 70%; inactive = the rest.

Experiments:
[1] = NCI Yeast Anticancer Drug Screen. Data for the rad50 strain (AID 155);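 also: 0% = growth of vehicle-only cultures of the same strain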; conditions: S. cerevisiae rad50 strain growth inhibition, hits give high values
Summary of the method: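 Cells are treated with compound, grown, and their growth is then scored against vehicle-only cultures of the same repair-deficient yeast strain.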

[2] = NCI Yeast Anticancer Drug Screen. Data for the sgs1 mgt1 strain (AID 161);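 also: 0% = growth of cultures given vehicle only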; conditions: S. cerevisiae sgs1 mgt1 strain, hits give high values
Summary of the method: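 Inhibition of yeast growth, normalised to vehicle-treated controls, is reported for a strain bearing genetic alterations in DNA damage repair.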

[3] = NCI Yeast Anticancer Drug Screen. Data for the cln2 rad14 strain (AID 165);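 also: 0% = growth equal to vehicle treated cultures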; conditions: S. cerevisiae cln2 rad14 strain, hits give high values
Summary of the method: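 Growth of compound-exposed yeast (cln2 rad14 genotype) measured and expressed as inhibition relative to vehicle.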

[4] = NCI Yeast Anticancer Drug Screen. Data for the bub3 strain (AID 167); conditions: S. cerevisiae bub3 mutant strain, hits give high values
Summary of the method: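 Part of a panel of yeast mutants defective in DNA damage repair or cell cycle regulation. Each strain is grown with compound, and inhibition is calculated relative to solvent-treated cultures.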

[5] = NCI Yeast Anticancer Drug Screen. Data for the mlh1 rad18 strain (AID 175); conditions: S. cerevisiae mlh1 rad18 strain growth inhibition, hits give high values
Summary of the method: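 In this whole-cell yeast screen, a strain with altered DNA damage repair is challenged with compound, and its growth is measured against matched vehicle-treated controls.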

[6] = NCI Yeast Anticancer Drug Screen. Data for the mec2-1 strain (AID 157); conditions: S. cerevisiae mec2-1 strain, hits give high values
Summary of the method: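 Test agents were screened against the mec2-1 yeast strain, with defined DNA repair or cell cycle alteration. Growth was scored as inhibition against vehicle-only controls.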

[7] = at 5.0 µM (retest, dose inferred, filed as 0.5)
[8] = at 50.0 µM (retest, dose inferred, filed as 5.0)

Row | Compound | growth inhibition [1, 7] | growth inhibition [1, 8] | growth inhibition ([1]; at 50.0 µM) | growth inhibition [2, 7] | growth inhibition [2, 8] | growth inhibition ([2]; at 50.0 µM) | growth inhibition [3, 7] | growth inhibition [3, 8] | growth inhibition ([3]; at 50.0 µM) | growth inhibition [4, 7] | growth inhibition [4, 8] | growth inhibition ([4]; at 50.0 µM) | growth inhibition [5, 7] | growth inhibition [5, 8] | growth inhibition ([5]; at 50.0 µM) | growth inhibition [6, 7] | growth inhibition [6, 8] | growth inhibition ([6]; at 50.0 µM)
1 | Oc1ccc2ccccc2c1N=Nc1ccccn1 | 35% | 91% (active) | 98.2% (active) | 19% | 96% (active) | 97.3% (active) | 10% | 94% (active) | 92.8% (active) | -26% | 92% (active) | 96.7% (active) | 27% | 94% (active) | 97.7% (active) |  |  | 
2 | CC[n+]1ccc(Nc2ccc(NC(=O)c3ccc(Nc4cc[n+](CC)c5ccc([N+](=O)[O-])cc45)cc3)cc2)cc1 | 84% (active) | 97% (active) | 99% (active) |  |  |  | 72% (active) | 96% (active) | 97% (active) | 72% (active) | 97% (active) | 99.1% (active) | 82% (active) | 97% (active) | 97.8% (active) | 14% | 97% (active) | 99% (active)
3 | CC(C)=C1C=C2CC[C@@H]3[C@](C)(CCC[C@@]3(C)C(=O)O)[C@H]2CC1 | -1% | 93% (active) | 88.3% (active) |  |  |  | -4% | 91% (active) | 90.3% (active) | -1% | 94% (active) | 85.8% (active) | 0% | 94% (active) | 88.5% (active) | 3% | 95% (active) | 90.2% (active)
4 | O=C(O)c1ccc(-c2ccccc2)cc1 | 12% | 80% (active) |  | 12% | 69% |  | -1% | 39% |  | -1% | 42% |  | -1% | 47% |  | 0% | 38% | 
5 | Oc1ccc(Cc2ccc(Cl)cc2)c(O)c1 | 3% | 98% (active) |  | -1% | 99% (active) |  | 0% | 98% (active) |  | -2% | 99% (active) |  | -33% | 98% (active) |  | -5% | 99% (active) | 
6 | COc1cccc(NC(=O)C(C#N)=C(SC)SC)c1 | 30% | 96% (active) |  | 49% | 95% (active) | 91.2% (active) | 34% | 41% | 43% | 42% | 95% (active) | 91.2% (active) | 23% | 59% | 90% (active) | 25% | 92% (active) | 
7 | COc1ccc2c(c1OC)OCC(CN(C)C)C2=O (configuration not stated) | -20% | 98% (active) | 97% (active) |  |  |  | 5% | 99% (active) | 96.3% (active) | 1% | 99% (active) | 93.9% (active) | -4% | 98% (active) | 99.2% (active) | 2% | 99% (active) | 99.3% (active)
8 | O=C1C=CC(=O)C2=C1CC=CC2 | -12% | 99% (active) |  | 29% | 100% (active) |  | -6% | 75% (active) |  | 26% | 100% (active) |  | 48% | 97% (active) |  | -2% | 99% (active) | 
9 | OC(c1cc2ccc(C(F)(F)F)cc2c2cc(C(F)(F)F)ccc12)C1CCCCN1 (configuration not stated) | 85% (active) | 98% (active) | 89.6% (active) | 96% (active) | 98% (active) | 88.9% (active) | 44% | 97% (active) | 88.2% (active) | 91% (active) | 99% (active) | 85.5% (active) | 97% (active) | 97% (active) | 85.7% (active) |  |  | 
10 | CC1=CC[C@@H]2[C@@H](CC[C@@]2(C)O)C(C)(C)[C@H]1CC[C@@H]1[C@@]2(C)CC[C@@H](O)C(C)(C)O[C@@H]2CC[C@]1(C)O | 12% | 39% | 62.9% |  |  |  | 18% | 19% | 46% | 17% | 33% | 45.8% | -2% | 20% | 12.6% | -8% | 19% | 38%
11 | CCSC(=O)c1ccc([N+](=O)[O-])o1 | 20% | 99% (active) |  | 31% | 100% (active) |  | 9% | 99% (active) |  | 13% | 100% (active) |  | -9% | 99% (active) |  | 6% | 100% (active) | 
12 | O=C1C=CC(=O)c2c(O)c(CO)c(CO)c(O)c21 | 28% | 95% (active) | 75.4% (active) | 28% | 94% (active) | 51% | 24% | 84% (active) | 15.5% | 40% | 98% (active) | 74.2% (active) | 30% | 96% (active) |  |  |  | 
13 | Cc1ccc(NC(=S)C#N)cc1Cl | 46% | 44% | 56.7% |  |  |  | 37% | 40% | 46.1% | 46% | 45% | 69.9% | 45% | 53% | 4.7% | 34% | 44% | 43.4%
14 | CCCCCCCCCCCCCCCCCC1=NCCCN1CCO | 7% | 6% | 96.8% (active) |  |  |  | 9% | 5% | -41.6% | 4% | 7% | 61.1% | 23% | 7% | 83% (active) | 5% | 5% | 87.5% (active)
15 | C/C(=N\NC(=S)N(C)C)c1ccccn1 | 94% (active) | 98% (active) |  | 93% (active) | 99% (active) | 88.6% (active) | 91% (active) | 97% (active) | 89.3% (active) | 95% (active) | 99% (active) | 88.7% (active) | 95% (active) | 98% (active) |  | 92% (active) | 99% (active) | 
16 | Cc1ccc2cccc(OC(=O)Nc3cccc(C(F)(F)F)c3)c2n1 | 50% | 95% (active) | 91.4% (active) | 50% | 100% (active) | 91.1% (active) | 38% | 98% (active) | 91% (active) | 42% | 98% (active) | 90.9% (active) | 50% | 98% (active) | 92.5% (active) |  |  | 
17 | CCC(C)(CC)c1ccc(O)cc1 | 14% | 78% (active) |  | -3% | 77% (active) |  | -2% | 23% |  | 0% | 44% |  | 33% | 76% (active) |  | -1% | 45% | 
18 | O=C1C=CC(=O)N1C1CCCCCCCCCCC1 | 32% | 66% | 83.5% (active) | 44% | 98% (active) |  | 56% | 98% (active) |  | 71% (active) | 97% (active) |  | 30% | 61% | 79.4% (active) | 46% | 58% | 86% (active)
19 | O=C(c1ccccc1)c1ccc(O)c2ncccc12 | 23% | 99% (active) | 98.6% (active) |  |  |  | -8% | 99% (active) | 98% (active) | 5% | 99% (active) | 98.5% (active) | 17% | 98% (active) | 98.3% (active) | -11% | 99% (active) | 97.8% (active)
20 | O=C(c1ccccc1)N(CCCl)C(=O)N(CCCl)C(=O)c1ccccc1 | 47% | 56% | 78% (active) | -7% | 68% |  | 45% | 56% |  | 23% | 64% |  | 31% | 36% | 68% |  |  | 
21 | CCC(C)C(N)C(=O)NC(CC(N)=O)C(=O)NC(CC(C)C)C(=O)NC(CCCCN)C(=O)NC(C)C(=O)NC(CC(C)C)C(=O)NC(C)C(=O)NC(C)C(=O)NC(CC(C)C)C(=O)NC(C)C(=O)NC(CCCCN)C(=O)NC(CCCCN)C(=O)NC(C(=O)NC(CC(C)C)C(N)=O)C(C)CC (configuration not stated) | -2% | 99% (active) | 93.3% (active) | -3% | 99% (active) | 93.8% (active) | 4% | 98% (active) | 92% (active) | -6% | 99% (active) | 93.6% (active) | 0% | 99% (active) | 92.8% (active) |  |  | 
22 | Nc1ncnc2c(C3OC(CO)C(O)C3O)c[nH]c12 (configuration not stated) | 26% | 92% (active) |  | 35% | 96% (active) | 89% (active) | 28% | 82% (active) | 88.2% (active) | 45% | 94% (active) | 71.1% (active) | 36% | 94% (active) |  | 14% | 92% (active) | 
23 | O=C1C=CC2C3C(=O)N(c4ccccc4)C(=O)C3C1N2Cc1ccccc1 (configuration not stated) | 18% | 48% |  | 50% | 70% (active) | 69.2% | 21% | 56% | 43.2% | 24% | 78% (active) | 61.9% | 51% | 79% (active) |  | 18% | 58% | 
24 | CCc1oc2ccccc2c1C(=O)c1cc(Br)c(O)c(Br)c1 | 29% | 99% (active) | 99.2% (active) |  |  |  | 8% | 100% (active) | 99% (active) | 1% | 99% (active) | 99.3% (active) | 18% | 99% (active) | 99.2% (active) | 11% | 100% (active) | 99.3% (active)
